# Assay results published in the supplement of paper PMC8728848.
# The sample as a whole holds a higher share of the strongest signals than the screen did.
# What was measured:
# Assay in all cases: glycan array binding signal (z-score within array); higher = stronger binding
# Settings in all cases: glycan notation: IUPAC condensed, linker removed
# [1] = biological target: Fuc(a1-2)Gal(b1-3)GlcNAc(b1-3)[Gal(b1-4)GlcNAc(b1-6)]Gal(b1-4)Glc
# In short: (§1)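 The binding signal is a Z-score computed within each array and averaged over linkers. Arrays of the same protein sequence at different concentrations or buffers were also averaged together. Data originate from 3228 arrays in the Consortium for Functional Glycomics database, kept only where the protein sequence was available.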
# [2] = biological target: Fuc(a1-2)Gal(b1-3)GlcNAc(b1-3)[Neu5Ac(a2-6)Gal(b1-4)GlcNAc(b1-6)]Gal(b1-4)Glc
# In short: as §1
# [3] = biological target: Fuc(a1-2)Gal(b1-4)Glc
# In short: as §1
# [4] = biological target: Fuc(a1-2)Gal(b1-4)GlcNAc(b1-3)Gal(b1-4)GlcNAc(b1-3)Gal(b1-4)GlcNAc
# In short: as §1
# [5] = biological target: Fuc(a1-2)[Gal(a1-3)]Gal
# In short: as §1
# [6] = biological target: Fuc(a1-2)[Gal(a1-3)]Gal(b1-3)GlcNAc(b1-6)GalNAc
# In short: as §1
# [7] = biological target: Fuc(a1-2)[Gal(a1-3)]Gal(b1-4)GlcNAc(b1-6)GalNAc
# In short: as §1
# [8] = biological target: Fuc(a1-2)[GalNAc(a1-3)]Gal(b1-3)GlcNAc(b1-2)Man(a1-3)[Fuc(a1-2)[GalNAc(a1-3)]Gal(b1-3)GlcNAc(b1-2)Man(a1-6)]Man(b1-4)GlcNAc(b1-4)[Fuc(a1-6)]GlcNAc
# In short: as §1
# [9] = biological target: Fuc(a1-2)[GalNAc(a1-3)]Gal(b1-4)GlcNAc(b1-3)[Fuc(a1-2)[GalNAc(a1-3)]Gal(b1-4)GlcNAc(b1-6)]GalNAc
# In short: as §1
# [10] = biological target: Fuc(a1-3)[GalNAc(b1-4)]GlcNAc
# In short: as §1
# [11] = biological target: Fuc(a1-4)GlcNAc
# In short: as §1
# [12] = biological target: Gal(a1-3)Gal(b1-4)GlcNAc
# In short: as §1
# [13] = biological target: Gal(a1-3)[Gal(a1-4)]Gal(b1-4)GlcNAc
# In short: as §1
# [14] = biological target: Gal(b1-3)GlcNAc(b1-3)Gal(b1-4)Glc
# In short: as §1
# [15] = biological target: Gal(b1-3)GlcNAc(b1-3)Gal(b1-4)[Fuc(a1-3)]GlcNAc
# In short: as §1
# [16] = biological target: Gal(b1-3)[Fuc(a1-4)]GlcNAc(b1-2)Man
# In short: as §1
# [17] = biological target: Gal(b1-3)[GlcNAc(b1-6)]GalNAc
# In short: as §1
# [18] = biological target: Gal(b1-4)GalNAc(a1-3)[Fuc(a1-2)]Gal(b1-4)GlcNAc
# In short: as §1
# [19] = biological target: Gal(b1-4)GlcNAc(b1-2)Man(a1-3)[GlcNAc(b1-4)][Gal(b1-4)GlcNAc(b1-2)Man(a1-6)]Man(b1-4)GlcNAc(b1-4)GlcNAc
# In short: as §1
# [20] = biological target: Gal(b1-4)GlcNAc(b1-3)Gal(b1-4)GlcNAc(b1-3)Gal(b1-4)GlcNAc(b1-3)Gal(b1-4)GlcNAc(b1-3)Gal(b1-4)GlcNAc(b1-2)[Gal(b1-4)GlcNAc(b1-3)Gal(b1-4)GlcNAc(b1-3)Gal(b1-4)GlcNAc(b1-3)Gal(b1-4)GlcNAc(b1-3)Gal(b1-4)GlcNAc(b1-6)]Man(a1-6)[Gal(b1-4)GlcNAc(b1-3)Gal(b1-4)GlcNAc(b1-3)Gal(b1-4)GlcNAc(b1-3)Gal(b1-4)GlcNAc(b1-3)Gal(b1-4)GlcNAc(b1-2)Man(a1-3)]Man(b1-4)GlcNAc(b1-4)[Fuc(a1-6)]GlcNAc
# In short: as §1
# [21] = biological target: Gal(b1-4)GlcNAc(b1-3)Gal(b1-4)GlcNAc(b1-6)[Gal(b1-3)]GalNAc
# In short: as §1
# [22] = biological target: Gal3S4S(b1-4)GlcNAc
# In short: as §1
# [23] = biological target: Gal3S6S(b1-4)GlcNAc
# In short: as §1
# [24] = biological target: Gal4S(b1-4)GlcNAc
# In short: as §1
# [25] = biological target: GalNAc3S(b1-4)[Fuc(a1-3)]GlcNAc
# In short: as §1
# [26] = biological target: GlcNAc(b1-2)[GlcNAc(b1-4)]Man(a1-3)[GlcNAc(b1-2)Man(a1-6)]Man(b1-4)GlcNAc(b1-4)GlcNAc
# In short: as §1
# [27] = biological target: GlcNAc(b1-2)[GlcNAc(b1-4)]Man(a1-3)[GlcNAc(b1-4)][GlcNAc(b1-2)Man(a1-6)]Man(b1-4)GlcNAc(b1-4)GlcNAc
# In short: as §1
# [28] = biological target: GlcNAc(b1-2)[GlcNAc(b1-4)]Man(a1-3)[GlcNAc(b1-4)][GlcNAc(b1-2)[GlcNAc(b1-6)]Man(a1-6)]Man(b1-4)GlcNAc(b1-4)GlcNAc
# In short: as §1
# [29] = biological target: GlcNAc(b1-2)[GlcNAc(b1-4)]Man(a1-3)[GlcNAc(b1-4)][GlcNAc(b1-2)[GlcNAc(b1-6)]Man(a1-6)]Man(b1-4)GlcNAc(b1-4)[Fuc(a1-6)]GlcNAc
# In short: as §1
# [30] = biological target: GlcNAc(b1-3)Gal(b1-4)GlcNAc(b1-2)[GlcNAc(b1-3)Gal(b1-4)GlcNAc(b1-6)]Man(a1-6)[GlcNAc(b1-3)Gal(b1-4)GlcNAc(b1-2)Man(a1-3)]Man(b1-4)GlcNAc(b1-4)GlcNAc
# In short: as §1
binder,measurement,setting,value
SP8524D-bot-399-27-399 (Bacteroides ovatus) (protein) DAKYDTLDTHAYIEEALSSTSQKVTVQATGESFTTLNVHLSNLSSTDNHYKLVTDQSVLDTYNHINGTGYIMLPKDYYTLPETITVKAGQYAADALSIALKAFSQEMMKSGESYALPVKLVLQDGSISPMENTGTFVILAESIIEFSAPMFVGAPSLKANKFTESPETYSQYTIEVRFQVANTADRDRAVFKNGGDDANFILLRFEDPQSDNENYKAHSLVQIVGRNRLYLNPSNSFKPNEWQHLALVCDGSNYRLYINGVDSGVLSIPTGATTFSDVNWFCLGDDSYSRWGNCKILMSEARIWSVVRSASQIQNNMTQVSPKSVGLEAYWRFNEGQGNVFEDATGKGHTLTTSATPTWIDGILSTDKSTEWK,glycan array binding signal (z-score),[1],-0.119
same,glycan array binding signal (z-score),[2],-0.348
same,glycan array binding signal (z-score),[3],-0.082
same,glycan array binding signal (z-score),[4],-0.049
same,glycan array binding signal (z-score),[5],1.34
same,glycan array binding signal (z-score),[6],-0.387
same,glycan array binding signal (z-score),[7],-0.255
same,glycan array binding signal (z-score),[8],-0.246
same,glycan array binding signal (z-score),[9],-0.238
same,glycan array binding signal (z-score),[10],1.02
same,glycan array binding signal (z-score),[11],6.02
same,glycan array binding signal (z-score),[12],-0.463
same,glycan array binding signal (z-score),[13],3.56
same,glycan array binding signal (z-score),[14],-0.359
same,glycan array binding signal (z-score),[15],-0.174
same,glycan array binding signal (z-score),[16],0.35
same,glycan array binding signal (z-score),[17],-0.01
same,glycan array binding signal (z-score),[18],0.229
same,glycan array binding signal (z-score),[19],-0.382
same,glycan array binding signal (z-score),[20],1.02
same,glycan array binding signal (z-score),[21],0.317
same,glycan array binding signal (z-score),[22],-0.075
same,glycan array binding signal (z-score),[23],0.506
same,glycan array binding signal (z-score),[24],0.045
same,glycan array binding signal (z-score),[25],0.563
same,glycan array binding signal (z-score),[26],16.1
same,glycan array binding signal (z-score),[27],8.43
same,glycan array binding signal (z-score),[28],12.1
same,glycan array binding signal (z-score),[29],2.04
same,glycan array binding signal (z-score),[30],0.455
